# Source: PubChem (National Center for Advancing Translational Sciences (NCATS))
# HT1080NT lethal = kills 2HG-producing HT-1080-NT fibrosarcoma cells; HT-1080-NT fibrosarcoma viability, CellTiter-Glo ATP luminescence, 48 h; Potency, µM (doses to about 46.1 µM), for the others: at the highest dose activity, negative = less viability, most hits filed as cytotoxic; actives 1.6% (n = 360,000);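 also: NT is the 2HG producing partner of a matched IDH1 knockdown line; 0% = DMSO-treated cells and -100% = media-only wells without cells; nearly all actives have a fitted effect of over 55% in size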
#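 Luminescent CellTiter-Glo readout after 48 hours of compound exposure at 37 degrees C defined viability of HT-1080-NT cells. Activity was normalized to DMSO wells and cell-free media wells; concentration-response curves were fitted and assigned curve classes.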
# HT1080 IDH1KD tx = kills HT-1080 cells with IDH1 knockdown; HT-1080 IDH1 knockdown viability, ATP luminescence, 48 h; Potency, µM (highest dose often 46.1 µM), for the others: at the highest dose activity, negative = toxicity, actives largely listed as cytotoxic; actives 2% (n = 360,000); AID 686971;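 also: 0% = DMSO wells and -100% = cell-free medium wells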
#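 Viability of IDH1-knockdown HT-1080 fibrosarcoma cells was assessed by CellTiter-Glo after 48 h at 37 °C with titrated compound; concentration-effect curves were classified by fit quality and response size.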
# TDP1 cell noCPT = qHTS for Inhibitors of human tyrosyl-DNA phosphodiesterase 1 (TDP1): qHTS in cells in absence of CPT; DT40 Tdp1-/- hTDP1 cells, no CPT, ATP luminescence, 48 h; Potency, µM (doses to about 46.2 µM), without a hit: top-dose activity change, negative = growth inhibition, hits mostly inhibitors; actives 15% (n = 420,000); AID 686978, 2013; also: % is scaled to controls: 0 for no effect and ±100 for the full control effect; nearly all actives have a fitted effect of over 55% in size
#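 Camptothecin absent (DMSO only). Human TDP1-complemented DT40 knockout cells, 400 cells/well, 37 °C for minimum 48 hr; ATP measured via CellTiter-Glo, 30 min dark incubation, luminescence.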
# TGFb inhibitor = blocks TGF-b signaling | HepG2 CAGA-GFP TGF-b/SMAD3 reporter, GFP fluorescence, 18 h; TGF-beta stimulated, 500 pg/mL final | Potency, µM (doses to about 46.1 µM), for the others: top-dose activity, negative = inhibition, actives largely listed as inhibitors | actives 1.2% (n = 410,000) | AID 588855; also: % is scaled to controls: 0 for no effect and ±100 for the full control effect; nearly all actives have a fitted effect of over 65% in size
#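 Smad-responsive CAGA-GFP expression was quantified in HEPG2 cells exposed to compounds and 500 pg/mL final TGF-beta for 18 h at 37 degrees C; unstimulated wells defined full inhibition.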
# TDP1 cell CPT = growth inhibition of DT40 Tdp1-/-;hTDP1 cells with camptothecin (screen for TDP1 inhibitors) | chicken DT40 Tdp1-/-;hTDP1 cells + 20 nM CPT, ATP luminescence, 48 h | AID 686979 | Potency, µM (series often up to 46.2 µM), for the others: top-dose activity change, negative = growth inhibition, most hits filed as inhibitors | actives 12% (n = 420,000); also: % is scaled to controls: 0 for no effect and ±100 for the full control effect; nearly all actives have a fitted effect of over 55% in size
#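 Cell growth measured by CellTiter-Glo luminescence after a minimum 48 h, 37 C compound exposure with 20 nM CPT in Tdp1-knockout DT40 cells stably expressing hTDP1, seeded 400/well; qHTS titration format.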
# HepG2 viability = HepG2 cytotoxicity, counter-screen for TGF-b inhibitors; HepG2 CAGA-GFP viability, ATP luminescence, 18 h; Potency, µM (titrated, usually from 46.1 µM), for the others: at the highest dose activity change, negative = cytotoxicity, actives largely listed as cytotoxic; actives 0.76% (n = 410,000); AID 588856
#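 CellTiter-Glo luminescence gave cytotoxicity after 18 hours at 37 degrees C. The cells were HepG2 CAGA-GFP in 1% FBS DMEM, stimulated with 500 pg/mL TGF-beta after compound addition. %Activity was normalised to no-cell wells (complete cell-killing) and DMSO (no toxicity), and curves were fitted and classified.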
# An asterisk follows results filed as active; i = inactive; ? = inconclusive; / = no result given; ! = not active in a repeat; [ ] = remark or other dose. This is a sample that favours compounds with a hit; in the whole collection about 17% have one here. Calls follow the shape of the dose curve; as a rule, active = well fitted curve in the direction sought with a large enough effect; inconclusive = small, poorly fitted or top-dose-only effect, or another doubt; inactive = no such curve, though single readings can be large; an effect the other way counts as inactive or inconclusive. Potency is read from the fitted curve at half-maximal effect.
SMILES,HT1080NT lethal,HT1080 IDH1KD tx,TDP1 cell noCPT,TGFb inhibitor,TDP1 cell CPT,HepG2 viability
CCc1ccc2occ(CC(=O)Nc3nnc(C)s3)c2c1,/,/,-24.4%,-14.0%,-5.7%,1.7%
COc1ccc(CCNC(=O)c2ccc(CS(=O)(=O)c3ccc(Cl)cc3)o2)cc1OC,-7.2%,-28.6%,16.4µM*,-9.6%,23.1µM*,-17.5%
COC(=O)c1c(O)cc(C(C)(C)C)n(-c2ccccc2)c1=O,3.5%,0.0%,-0.3%,-12.2%,-0.2%,4.1%
COc1ccc(C(=O)Nc2ccc(-c3nnn(CC(=O)NCc4ccco4)n3)cc2)cc1,0.0%,2.7%,?,15.6%,?,44.5%
COc1ccc(-c2csc3ncnc(N4CCN(c5cccc(OC)c5)CC4)c23)cc1,-11.6%,0.8%,18.4µM*,?,16.4µM*,-2.7%
CCNc1nc2ccccc2[nH]1,5.0%,6.8%,-20.8%,-0.6%,0.7%,-3.5%
CN(CC(=O)Nc1ccc(F)cc1)C(=O)c1cccc(S(=O)(=O)N2CCN(c3ccccc3)CC2)c1,-0.9%,-13.7%,20.6µM*,?,16.4µM*,0.0%
CC(C)N(Cc1ccccc1)C(=O)CN1C(=O)COc2ccc(S(=O)(=O)NC3CCCC3)cc21,-1.6%,-17.1%,23.1µM*!,33.2%,25.9µM*,0.8%
C#CCOCCOCCOCCNc1nc(N2CCN(C(=O)CCCCCCCCCCNC(=O)Cn3cc(C[C@@H](C)O)nn3)CC2)nc(N2CCN(C(=O)CCCCCCCCCCNC(=O)Cn3cc(C[C@@H](C)O)nn3)CC2)n1,?,?,9.2µM*,3.0%,6.51µM*,-7.9%
COc1ccc(C(=O)Nc2ccc3c(c2)OCCO3)cc1,-15.7%,?,-15.0%,-14.0%,-28.0%,-21.1%
CC(=O)c1cccc(-c2ccnc3c2CC(C(=O)Nc2cccnc2)O3)c1 (stereo unspecified),-5.2%,-7.0%,-23.0%,3.6%,2.9%,-17.3%
Fc1ccc(-c2csc3ncnc(N4CCN(c5ccccc5)CC4)c23)cc1,-10.3%,-14.8%,?,?,?,-4.4%
CCCCn1c(NCc2ccncc2)nc2ccccc21,-0.3%,10.4%,-17.3%,3.6%,-14.8%,-0.8%
COCc1ccc(C(=O)NC2CCCc3c2cnn3-c2cc(C)cc(C)c2)s1 (stereo unspecified),?,?,20.6µM*,?,?,-26.5%
CCc1ccccc1NC(=S)N(CCCN1CCOCC1)Cc1cccs1,4.8%,2.5%,?,-12.1%,?,-21.9%
Cc1ccc2nc(Cl)c(C3CC(c4cccs4)=NN3C(=O)CCC(=O)O)cc2c1 (stereo unspecified),2.3%,12.3%,5.17µM*,-2.0%,-1.0%,-5.8%
Cc1nn2c(=O)cc(COC(=O)c3ccc(NC(=O)COc4ccccc4F)cc3)nc2s1,/,/,5.17µM*,-16.8%,5.8µM*,-23.4%
COc1ccc(Cl)cc1NC(=O)CN1C(=O)C(C)(C)c2cc(S(=O)(=O)N3CCCCC3)ccc21,/,/,?,-13.9%,?,2.9%
COc1ccc(-c2csc3ncnc(Cl)c23)cc1,-20.8%,-13.4%,?,-4.5%,?,5.7%
CCCCc1ccc(NC(=O)C(C)CC)cc1 (stereo unspecified),8.9%,5.1%,-10.4%,5.2%,-19.8%,-21.1%
C[C@H]1CN([C@@H](C)CO)C(=O)c2cc(C3=CCCC3)cnc2O[C@@H]1CN(C)C(=O)c1ccncc1,-10.2%,-4.4%,-21.6%,2.9%,-15.4%,-27.7%
c1ccc(-c2ccccc2OCCCN2CCOCC2)cc1,3.6%,-2.2%,-28.2%,4.7%,-21.4%,2.9%
O=C1C2C3C=CC(C3)C2C(=O)N1/N=C/c1cn(Cc2ccccc2)c2ccccc12 (stereo unspecified),-17.9%,-13.9%,?,4.47µM*,16.4µM*,-6.5%
Cn1c(=O)c2sccc2n2c(CCCC(=O)Nc3ccc(Oc4ccc(Cl)cc4)cc3)nnc12,/,/,18.4µM*,?,?,-52.0%
COc1ccc(Cc2c(Cl)ncnc2Cl)cc1,-1.8%,-8.9%,?,-12.0%,-14.9%,-23.8%
SMILES,HT1080NT lethal,HT1080 IDH1KD tx,TDP1 cell noCPT,TGFb inhibitor,TDP1 cell CPT,HepG2 viability
O=C(COc1ccccc1Cl)NC(=S)N1CCc2ccccc21,11.2µM*,?,?,-20.5%,-23.1%,-13.5%
O=C(CCn1c(=S)oc2ccccc21)Nc1cccc(O)c1,14.5%,11.0%,3.0%,10.9%,7.3%,4.3%
CC(C)(C)[C@H]1CCC(=O)N([C@H](CSc2ccccc2)Cc2ccccc2)CC1,15.3%,8.2%,?,11.2µM*!,23.1µM*,-21.0%
COc1cccc(CN2CCC2(C)C(=O)Nc2cccc(Oc3ccccc3)c2)c1F (stereo unspecified),?,6.51µM*,7.31µM*,?,10.3µM*,-1.3%
CCOC(=O)c1c(C)[nH]c(C)c1C(=O)COC(=O)c1cc2ccccc2cc1OC,-2.1%,-9.7%,23.1µM*,2.2%,?,-2.2%
COc1cccc(CNC(=O)CC(c2ccc(C)cc2)N2Cc3ccccc3C2=O)c1 (stereo unspecified),/,/,?,3.0%,?,-7.1%
Cc1nn(-c2ccccc2)c(-n2cccc2)c1C(=O)NCCc1ccc(Cl)cc1,/,/,?,?,20.6µM*,-19.6%
